Results taken from the supplement of paper PMC12669032.

Key:
Assay in all cases: growth AUC relative to DMSO control (median of replicates) (fraction); higher = more growth (less inhibition), active = hit call of the paper
Conditions in all cases: 20 µM; 24 h;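 active = AUC reduced over 20% with Padj below 0.05 in at least 2 of 3 replicates; inactive = otherwise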
[1] = test system: Coprococcus comes
Procedure, shortened: (§1)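 Hourly OD600 readings over 24 h tracked anaerobic gut bacterial monocultures grown at 37 °C in mGAM from OD600 0.05 with 20 µM compound (1% DMSO). After the minimum OD was set to 0, area under the growth curve was normalised to the plate median of solvent-only wells, or to row and column medians on the industrial chemical plate. Values are medians of three biological replicates grown on separate days.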

[2] = test system: Escherichia coli ED1a
Procedure, shortened: as §1

[3] = test system: Escherichia coli IAI1
Procedure, shortened: as §1

[4] = test system: Eubacterium rectale
Procedure, shortened: as §1

[5] = test system: Fusobacterium nucleatum subsp. animalis
Procedure, shortened: as §1

[6] = test system: Lactobacillus gasseri
Procedure, shortened: as §1

[7] = test system: Lactobacillus paracasei
Procedure, shortened: as §1

[8] = test system: Odoribacter splanchnicus
Procedure, shortened: as §1

[9] = test system: Parabacteroides distasonis
Procedure, shortened: as §1

[10] = test system: Parabacteroides merdae
Procedure, shortened: as §1

Measured: growth AUC

CC1(C)[C@H](C=C(Cl)Cl)[C@H]1C(=O)OCc1c(F)c(F)cc(F)c1F
inactive: [1] 1 | [2] 1.01 | [3] 1.03 | [4] 0.957 | [5] 1.04 | [6] 1.02 | [7] 0.947 | [8] 1.02 | [9] 0.999 | [10] 0.989

C=CCC1=C(C)C(OC(=O)[C@@H]2[C@@H](C=C(C)C)C2(C)C)CC1=O (stereo not given in full)
inactive: [1] 1.03 | [2] 1.01 | [3] 0.988 | [4] 0.919 | [5] 1 | [6] 0.962 | [7] 0.968 | [8] 1.07 | [9] 0.9 | [10] 0.999

CN(C)C(CSS(=O)(=O)[O-])CSS(=O)(=O)[O-].[Na+].[Na+]
inactive: [1] 0.999 | [2] 0.983 | [3] 0.998 | [4] 1.47 | [5] 1.18 | [6] 1 | [7] 1.01 | [8] 0.951 | [9] 0.978 | [10] 0.998

O=C1C2CC=CCC2C(=O)N1SC(Cl)(Cl)Cl (stereo not given)
inactive: [1] 1.03 | [2] 1.02 | [3] 1.02 | [4] 1.1 | [5] 1.1 | [6] 1.06 | [7] 1.01 | [8] 0.999 | [9] 1.07 | [10] 1.02

O=C(Nc1ccccc1)Nc1ccnc(Cl)c1
active: [3] 0.788 | [9] 0.677
inactive: [1] 1.03 | [2] 0.942 | [4] 0.803 | [5] 1.1 | [6] 0.858 | [7] 0.971 | [8] 0.912 | [10] 0.888

CN(C)C(CSS(=O)(=O)[O-])CSS(=O)(=O)O.[Na+]
inactive: [1] 0.987 | [2] 1.03 | [3] 1.01 | [4] 1.5 | [5] 1.11 | [6] 0.952 | [7] 0.984 | [8] 1.05 | [9] 0.979 | [10] 1.03

COP(=O)(OC)O/C(C)=C/C(=O)N(C)C
inactive: [1] 1 | [2] 1 | [3] 0.997 | [4] 1.01 | [5] 0.937 | [6] 1.08 | [7] 1.06 | [8] 0.972 | [9] 0.905 | [10] 0.994

CCOP(=O)(OCC)OCC
inactive: [1] 1.01 | [2] 1.01 | [3] 1.07 | [4] 1.01 | [5] 1.07 | [6] 0.931 | [7] 0.964 | [8] 1.05 | [9] 1.03 | [10] 1.05

O=C(Nc1ccccc1)c1ccccc1I
inactive: [1] 1.05 | [2] 1.04 | [3] 1 | [4] 0.97 | [5] 1.04 | [6] 1.09 | [7] 0.96 | [8] 0.989 | [9] 0.991 | [10] 1.01

CCOP(=O)(SC(C)CC)SC(C)CC (stereo not given)
inactive: [1] 1.01 | [2] 1.01 | [3] 0.987 | [4] 1.1 | [5] 0.983 | [6] 1.04 | [7] 0.989 | [8] 0.933 | [9] 0.95 | [10] 0.975

CCCCCCCC(=O)Oc1c(I)cc(C#N)cc1I
inactive: [1] 0.995 | [2] 0.985 | [3] 0.896 | [4] 1.09 | [5] 1.16 | [6] 0.89 | [7] 1.01 | [8] 0.91 | [9] 0.91 | [10] 0.908

CCOCn1c(-c2ccc(Cl)cc2)c(C#N)c(Br)c1C(F)(F)F
inactive: [1] 1.02 | [2] 0.99 | [3] 0.99 | [4] 1.03 | [5] 1.05 | [6] 0.904 | [7] 0.992 | [8] 0.951 | [9] 0.924 | [10] 0.834

OC(c1ccc(F)cc1)(c1cncnc1)c1ccccc1Cl (stereo not given)
active: [10] 0.782
inactive: [1] 0.962 | [2] 0.996 | [3] 1.01 | [4] 0.965 | [5] 1.06 | [6] 0.969 | [7] 1.02 | [8] 0.931 | [9] 1

CN(C)C(=S)[S-].CN(C)C(=S)[S-].[Zn+2]
inactive: [1] 0.834 | [2] 0.953 | [3] 0.906 | [5] 0.993 | [6] 0.976 | [7] 0.966 | [9] 0.954
active: [4] 0.563 | [8] 0.384 | [10] 0.699

CCOC(=O)CC(SP(=O)(OC)OC)C(=O)OCC (stereo not given)
inactive: [1] 1 | [2] 0.97 | [3] 0.976 | [4] 1.09 | [5] 0.893 | [6] 0.883 | [7] 0.973 | [8] 0.913 | [9] 0.902 | [10] 0.975

ClC1C(Cl)C(Cl)C(Cl)C(Cl)C1Cl (mixture of isomers)
inactive: [1] 1.03 | [2] 1.01 | [3] 0.981 | [4] 0.936 | [5] 0.966 | [6] 1.08 | [7] 1 | [8] 0.935 | [9] 1.04 | [10] 0.949

COP(=S)(NC(C)C)Oc1ccc(C)cc1[N+](=O)[O-] (stereo not given)
inactive: [1] 1.03 | [2] 0.997 | [3] 0.996 | [4] 0.933 | [5] 1.06 | [6] 1.03 | [7] 1.06 | [8] 0.998 | [9] 0.972 | [10] 0.973

COC(=O)C(C)Oc1ccc(Oc2ccc(Cl)cc2Cl)cc1 (stereo not given)
inactive: [1] 0.97 | [2] 0.99 | [3] 0.993 | [4] 1.12 | [5] 0.953 | [6] 1.06 | [7] 0.999 | [8] 1 | [9] 0.973 | [10] 0.96

O=C(O)c1c(Cl)ccc2cc(Cl)cnc12
inactive: [1] 1 | [2] 1 | [3] 0.969 | [4] 0.942 | [5] 1.02 | [6] 1.07 | [7] 0.934 | [8] 0.988 | [9] 0.986 | [10] 0.987
